From PubChem BioAssay (NCATS)
Values without a mark were called inactive. Inconclusive results are not listed. Activity calls are given as the source filed them. Unless noted, calls come from the whole dose curve; as a rule, active = well fitted curve in the direction sought with a large enough effect; inconclusive = small, poorly fitted or top-dose-only effect, or another doubt; inactive = no such curve, though single readings can be large; an effect the other way counts as inactive or inconclusive.

Assays:
[1] = biological target: Lysosomal acid glucosylceramidase (Homo sapiens) (UniProt P04062); assay: Glucocerebrosidase-p2 (AID 348; in the data active = potency below about 10 µM; note: potency is the fitted concentration of half-maximal effect); conditions: purified GBA, blue fluorogenic substrate, 40 min
How it was run: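 Normal human glucocerebrosidase (0.2 nM) with blue fluorogenic substrate (80 uM final) in citrate/phosphate pH 5.9 with 10mM sodium taurocholate, 0.01% tween-20; 40 min RT, NaOH/glycine stop; fluorescence Ex 365/Em 440; AC50 from a titration from 0.6 nM upwards.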

[2] = AP1 Signaling Pathway (AID 357; active = well fitted curve in either direction with a large enough effect, not every such curve was filed as active; note: % is set by controls: 0 for no effect and ±100 for the full control effect); conditions: ME-180 AP-1-bla reporter, EGF-induced, beta-lactamase ratio, 5 h; at 7.69 µM (top of the series) unless noted
How it was run: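 ME-180 cells with beta-lactamase reporter under AP-1 response element, stimulated with EC50 EGF; compounds tested in titration series, 5 h at 37 °C. CCF4 substrate added 2.5 h at room temperature; 460/530 nm emission ratio gave %activity and AC50.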

[3] = biological target: Cytochrome P450 1A2 (Homo sapiens) (UniProt P05177); assay: p450-cyp1a2 (AID 410; calls by dose curve; note: potency is the fitted concentration of half-maximal effect); conditions: recombinant CYP1A2, luciferin-ME demethylation, luminescence; series mostly up to 57 µM
How it was run: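 O-Demethylation of luciferin 6' methyl ether by human CYP1A2 is monitored as luciferase luminescence. Substrate sits at Km (100uM); enzyme is 20nM. Values are scaled to 57 uM furafylline as maximal inhibition.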

[4] = NFAT Signaling Pathway (AID 444; active = well fitted curve in either direction with a large enough effect, not every such curve was filed as active;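 note: carbachol stimulus at about its EC50 of 1 µM final; % is set by controls: 0 for no effect and ±100 for the full control effect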); conditions: Jurkat NFAT-bla M1, carbachol, beta-lactamase ratio, 5 h; at 7.69 µM (top of the series) unless noted
How it was run: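 Jurkat cells carrying an NFAT-driven β-lactamase reporter and co-transfected muscarinic M1 receptor were treated with compound plus carbachol (1 uM final, an EC50 level) for 5 h at 37 °C. CCF4 loading followed for 1 h at RT; 460/530 nm ratio gave %activity.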

[5] = Stat Signaling Pathway (AID 446; active = well fitted curve in either direction with a large enough effect, not every such curve was filed as active;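 note: ME-180 cervical cancer cells given 40 pM IL-6 alongside compound; SIE-controlled beta-lactamase reporter measured as 460/530 nm FRET emission ratio; % is set by controls: 0 for no effect and ±100 for the full control effect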); conditions: ME-180 SIE beta-lactamase reporter, IL-6 stimulated, 5 h; at 7.69 µM (top of the series) unless noted
How it was run: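 FRET read-out (405 nm excitation, 460/530 nm emission) of a beta-lactamase reporter under a STAT-inducible element in ME-180 cervical carcinoma cells. Cells with compound receive 40 pM IL-6 for 5 h. Values are normalised to AC90 stimulation and AC90 JAK-inhibitor controls.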

[6] = biological target: Glucocorticoid receptor (Homo sapiens) (UniProt P04150); assay: GR-GFP Redistribution (AID 450;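 active = compounds whose dose series gives a full or clear partial fitted curve of increased nuclear translocation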; note: potency is the fitted concentration of half-maximal effect); conditions: U2OS GR-GFP nuclear translocation, laser cytometry, 2 h
[7] = biological target: Glucocorticoid receptor (Homo sapiens) (UniProt P04150); assay: GR-EFC Redistribution (AID 451; calls by dose curve; note: potency is the fitted concentration of half-maximal effect); conditions: CHO-K1 GR-EFC translocation, beta-gal luminescence, 2 h
How it was run: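 CHO-K1 cells stably expressing nuclear-localized β-gal enzyme acceptor and GR fused C-terminally to the enzyme donor fragment; ligand-driven nuclear translocation restores β-gal by complementation. Compounds titrated up to 46 uM final, 2 h at 37 °C; luminescence read.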

[8] = biological target: Mitogen-activated protein kinase 10 (Mus musculus) (UniProt Q61831); assay: JNK3 AlphaScreen Assay (AID 530; active = well fitted curve in either direction with a large enough effect, not every such curve was filed as active;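 note: kinase came from lysate of stimulated human HepG2 cells; signal reports phosphorylation of biotinylated GST-cJun 1-79 at Ser73 with 10 µM ATP; % is set by controls: 0 for no effect and ±100 for the full control effect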); conditions: JNK3 lysate, c-Jun phosphorylation; series mostly up to 57.1 µM
How it was run: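 Phosphorylation of biotinylated GST-cJun(1-79) at Ser73 is measured by AlphaScreen proximity luminescence. Enzyme is JNK3 in HepG2 lysates activated with interleukin-1beta and tumor necrosis factor alpha; ATP is 10 uM final.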

[9] = biological target: Cytochrome P450 3A4 (Homo sapiens) (UniProt P08684); assay: qHTS Assay for Inhibitors and Substrates of Cytochrome P450 3A4 (AID 884); conditions: recombinant CYP3A4, Luciferin-PPXE luminescence; series mostly up to 57.1 µM; note: potency is the fitted concentration of half-maximal effect; nearly all actives have a fitted effect of over 50% in size
How it was run: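 Luminescent readout of luciferin produced by CYP3A4 (20 nM) dealkylation of Luciferin-PPXE, 25 uM (its KM). NADPH-driven reaction ran 60 min at RT after 10 min compound preincubation; data scaled to 57 uM ketoconazole as 100% inhibition.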

[10] = biological target: Cytochrome P450 3A4 (Homo sapiens) (UniProt P08684); assay: qHTS Assay for Activators of Cytochrome P450 3A4 (AID 885); conditions: recombinant CYP3A4, Luciferin-PPXE luminescence, 60 min; series mostly up to 57.1 µM; note: nearly all actives have a fitted effect of over 65% in size
How it was run: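 Luminescent readout of luciferin formed from 25 uM Luciferin-PPXE (KM level) by 20 nM CYP3A4 in 200 mM KPO4, with 60 min NADPH-driven reaction at room temperature after 10 min compound exposure. Ketoconazole (57 uM) defined 100% inhibition.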

[11] = biological target: Dual specificity protein kinase CLK4 (Homo sapiens) (UniProt Q9HAZ1); assay: qHTS Assay for Inhibitors of CDC-like Kinase 4 (ADP-Glo Assay) (AID 1771); conditions: recombinant CLK4, ADP-Glo luminescence; series mostly up to 80 µM; note: nearly all actives have a fitted effect of over 70% in size; note: potency is the fitted concentration of half-maximal effect
How it was run: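 Compounds are pin-transferred onto substrate mix (100 uM RS peptide, 1 uM ATP), then 25 nM Clk4 is added. After 1 hr at room temperature, ADP-Glo reagent runs 45 min, detection reagent 30 min, then luminescence is read.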

[12] = biological target: Dual specificity protein kinase CLK4 (Homo sapiens) (UniProt Q9HAZ1); assay: qHTS Assay for Inhibitors of CDC-like Kinase 4 (ADP-FP Assay) (AID 1795); conditions: Transcreener ADP fluorescence polarization; series mostly up to 50 µM; note: nearly all actives have a fitted effect of over 60% in size; note: potency is the fitted concentration of half-maximal effect
How it was run: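 FP readout: Orange Transcreener ADP2 tracer (4 nM) plus ADP antibody, read after 30 min at room temperature. Kinase step: 6.25 nM Clk4, 100 uM RS peptide, 1 uM ATP, pH 7.5, 1 h.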

[13] = biological target: Ubiquitin carboxyl-terminal hydrolase 1 (Homo sapiens) (UniProt O94782); assay: Inhibitors of USP1/UAF1: Pilot qHTS (AID 504865); conditions: purified USP1/UAF1, Ub-rhodamine cleavage fluorescence; series mostly up to 54.9 µM;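 note: rhodamine fluorescence freed from ubiquitin-rhodamine substrate followed over time; top concentration of the series differs between compounds; % is set by controls: 0 for no effect and ±100 for the full control effect; nearly all actives have a fitted effect of over 35% in size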
How it was run: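 1nM USP1/UAF1 + cpd, 15 min RT; start w/ Ub-Rho 150nM final; kinetic FL 480/540 nm, 6 reads q60 s. Buffer 50mM HEPES pH 7.8, 0.5mM EDTA, 1mM TCEP, 0.01% Tween-20, 0.1 mg/ml BSA.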

[14] = Primary qHTS for small molecule stabilizers of the endoplasmic reticulum resident proteome: Secreted ER Calcium Modulated Protein (SERCaMP) assay (AID 1508630); conditions: SH-SY5Y GLuc-SERCaMP (Gaussia luciferase released on ER calcium loss) secretion, thapsigargin, luminescence; series mostly up to 38.4 µM; note: % is set by controls: 0 for no effect and ±100 for the full control effect
How it was run: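 The SH-SY5Y reporter protocol was run at 3 concentrations up to 38.3 uM (primary) or 11 concentrations (follow-up): 16 h compound, 100 nM thapsigargin for 4 h, then extracellular luciferase luminescence.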

[15] = biological target: 3',5'-cyclic-AMP phosphodiesterase 4B (Homo sapiens) (UniProt Q07343); assay: qHTS Assay for Inhibitors of PDE-IV (AID 607; active = well fitted activation curve with a large enough effect in the main read-out, with a control signal flat, not every such curve was filed as active; note: % of control where 0% means no effect); conditions: HEK293 ACTOne CNG channel cells, membrane potential fluorescence; series mostly up to 22.9 µM
How it was run: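 Cell-based read-out of cAMP via a modified cyclic nucleotide-gated channel and membrane potential dye (535/590 nm) in HEK293 cells expressing PDE4 endogenously. Compounds tested up to 22.9 uM final; 100 uM RO 20-1724 reference.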

[16] = qHTS Assay for Identification of Small Molecule Agonists for Hypoxia Response Element Signaling Pathway (AID 914; active = well fitted activation curve with a large enough effect in the signal ratio, with a control signal flat, not every such curve was filed as active; the % refers to the signal ratio; note: potency is the fitted concentration of half-maximal effect); conditions: ME-180 (cervical carcinoma) HRE-bla reporter, beta-lactamase ratio, CoCl2, 17 h; activation: active compounds read high
How it was run: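 A beta-lactamase reporter under hypoxia response element control in ME-180 cells served as the system. Compound titrations plus EC50 CoCl2 ran 17 h at 37 degrees Celsius; AC50 values were fitted from %Activity.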

Sequence of Lysosomal acid glucosylceramidase (Homo sapiens) (P04062 whole entry, looked up): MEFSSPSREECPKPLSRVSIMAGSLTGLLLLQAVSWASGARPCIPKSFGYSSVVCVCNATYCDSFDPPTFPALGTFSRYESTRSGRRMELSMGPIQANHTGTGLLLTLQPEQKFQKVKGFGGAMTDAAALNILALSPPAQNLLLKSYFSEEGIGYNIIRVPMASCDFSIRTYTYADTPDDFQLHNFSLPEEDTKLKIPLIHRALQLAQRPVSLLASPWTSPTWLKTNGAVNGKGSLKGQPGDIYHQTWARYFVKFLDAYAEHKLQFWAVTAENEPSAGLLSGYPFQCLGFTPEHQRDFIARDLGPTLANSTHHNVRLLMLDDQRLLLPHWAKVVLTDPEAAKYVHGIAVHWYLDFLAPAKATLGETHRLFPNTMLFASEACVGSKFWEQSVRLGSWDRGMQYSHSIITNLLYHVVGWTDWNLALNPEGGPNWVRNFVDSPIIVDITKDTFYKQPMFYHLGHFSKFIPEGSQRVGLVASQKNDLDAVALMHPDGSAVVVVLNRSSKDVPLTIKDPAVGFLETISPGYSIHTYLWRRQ
Sequence of Dual specificity protein kinase CLK4 (Homo sapiens) (Q9HAZ1 whole entry, looked up): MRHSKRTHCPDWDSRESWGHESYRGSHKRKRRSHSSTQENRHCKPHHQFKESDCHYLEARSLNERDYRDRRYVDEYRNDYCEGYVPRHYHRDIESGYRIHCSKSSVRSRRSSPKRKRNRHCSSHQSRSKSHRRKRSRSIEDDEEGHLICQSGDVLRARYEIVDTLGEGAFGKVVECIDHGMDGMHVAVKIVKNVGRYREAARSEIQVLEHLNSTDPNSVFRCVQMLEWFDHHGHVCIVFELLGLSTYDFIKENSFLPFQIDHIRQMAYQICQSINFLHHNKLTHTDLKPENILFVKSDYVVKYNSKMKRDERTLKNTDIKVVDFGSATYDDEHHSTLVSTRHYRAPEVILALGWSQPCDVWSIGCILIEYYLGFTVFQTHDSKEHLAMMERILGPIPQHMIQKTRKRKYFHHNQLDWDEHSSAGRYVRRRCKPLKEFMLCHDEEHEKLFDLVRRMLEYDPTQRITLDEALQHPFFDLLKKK
Sequence of Glucocorticoid receptor (Homo sapiens) (P04150 whole entry, looked up, the tested form may be a part): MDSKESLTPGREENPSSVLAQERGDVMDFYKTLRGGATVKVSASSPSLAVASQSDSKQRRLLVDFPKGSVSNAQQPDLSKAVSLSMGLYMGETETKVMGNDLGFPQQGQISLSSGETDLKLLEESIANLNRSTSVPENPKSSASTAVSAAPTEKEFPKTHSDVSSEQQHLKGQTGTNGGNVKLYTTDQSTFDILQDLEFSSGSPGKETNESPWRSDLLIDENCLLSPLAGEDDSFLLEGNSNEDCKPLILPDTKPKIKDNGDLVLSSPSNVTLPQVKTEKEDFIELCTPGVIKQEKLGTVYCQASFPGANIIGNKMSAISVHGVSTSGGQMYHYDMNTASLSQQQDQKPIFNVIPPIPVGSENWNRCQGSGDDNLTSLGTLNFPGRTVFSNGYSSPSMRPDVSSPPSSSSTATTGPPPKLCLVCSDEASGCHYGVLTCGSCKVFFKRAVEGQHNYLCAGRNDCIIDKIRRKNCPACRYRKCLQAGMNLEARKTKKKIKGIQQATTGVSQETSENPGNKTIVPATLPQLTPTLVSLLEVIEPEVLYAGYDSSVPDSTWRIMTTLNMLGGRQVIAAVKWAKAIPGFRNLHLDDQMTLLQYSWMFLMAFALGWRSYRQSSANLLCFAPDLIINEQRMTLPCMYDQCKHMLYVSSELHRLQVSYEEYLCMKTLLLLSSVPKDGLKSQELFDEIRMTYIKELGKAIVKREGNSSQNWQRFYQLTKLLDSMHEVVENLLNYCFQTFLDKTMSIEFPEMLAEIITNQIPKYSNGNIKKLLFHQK
Sequence of Cytochrome P450 3A4 (Homo sapiens) (P08684 whole entry, looked up): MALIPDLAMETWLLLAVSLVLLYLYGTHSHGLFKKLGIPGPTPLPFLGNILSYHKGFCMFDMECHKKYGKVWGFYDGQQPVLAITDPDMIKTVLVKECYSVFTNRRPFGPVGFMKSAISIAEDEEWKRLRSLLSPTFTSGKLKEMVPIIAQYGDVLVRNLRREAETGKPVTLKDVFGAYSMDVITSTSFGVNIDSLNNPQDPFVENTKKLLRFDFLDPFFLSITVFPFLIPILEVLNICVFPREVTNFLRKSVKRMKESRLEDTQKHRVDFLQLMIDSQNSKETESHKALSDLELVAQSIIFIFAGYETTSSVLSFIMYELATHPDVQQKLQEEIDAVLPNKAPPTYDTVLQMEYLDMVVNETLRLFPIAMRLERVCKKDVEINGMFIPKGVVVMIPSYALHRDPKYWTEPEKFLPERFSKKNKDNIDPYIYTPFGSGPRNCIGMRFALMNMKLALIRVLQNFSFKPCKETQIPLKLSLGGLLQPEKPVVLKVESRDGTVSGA
Sequence of 3',5'-cyclic-AMP phosphodiesterase 4B (Homo sapiens) (Q07343 whole entry, looked up): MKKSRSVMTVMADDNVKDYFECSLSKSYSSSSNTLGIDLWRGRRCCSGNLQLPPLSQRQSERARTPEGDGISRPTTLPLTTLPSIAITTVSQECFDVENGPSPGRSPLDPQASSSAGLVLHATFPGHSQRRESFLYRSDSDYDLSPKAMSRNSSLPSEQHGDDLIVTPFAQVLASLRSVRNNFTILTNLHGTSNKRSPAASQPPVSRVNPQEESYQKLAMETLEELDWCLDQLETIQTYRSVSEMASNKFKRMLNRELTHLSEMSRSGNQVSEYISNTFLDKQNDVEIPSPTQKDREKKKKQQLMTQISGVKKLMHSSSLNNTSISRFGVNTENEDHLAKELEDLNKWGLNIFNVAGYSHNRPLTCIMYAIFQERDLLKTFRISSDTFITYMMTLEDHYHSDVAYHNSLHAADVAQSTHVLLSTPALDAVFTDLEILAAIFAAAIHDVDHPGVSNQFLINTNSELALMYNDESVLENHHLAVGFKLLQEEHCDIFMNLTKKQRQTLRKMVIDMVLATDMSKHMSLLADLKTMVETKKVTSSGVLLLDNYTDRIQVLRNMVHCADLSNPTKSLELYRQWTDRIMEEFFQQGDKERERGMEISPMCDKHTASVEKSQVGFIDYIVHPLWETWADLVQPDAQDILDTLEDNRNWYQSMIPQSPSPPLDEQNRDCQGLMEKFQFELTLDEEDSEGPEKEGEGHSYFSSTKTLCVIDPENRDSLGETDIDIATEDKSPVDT
Sequence of Cytochrome P450 1A2 (Homo sapiens) (P05177 whole entry, looked up): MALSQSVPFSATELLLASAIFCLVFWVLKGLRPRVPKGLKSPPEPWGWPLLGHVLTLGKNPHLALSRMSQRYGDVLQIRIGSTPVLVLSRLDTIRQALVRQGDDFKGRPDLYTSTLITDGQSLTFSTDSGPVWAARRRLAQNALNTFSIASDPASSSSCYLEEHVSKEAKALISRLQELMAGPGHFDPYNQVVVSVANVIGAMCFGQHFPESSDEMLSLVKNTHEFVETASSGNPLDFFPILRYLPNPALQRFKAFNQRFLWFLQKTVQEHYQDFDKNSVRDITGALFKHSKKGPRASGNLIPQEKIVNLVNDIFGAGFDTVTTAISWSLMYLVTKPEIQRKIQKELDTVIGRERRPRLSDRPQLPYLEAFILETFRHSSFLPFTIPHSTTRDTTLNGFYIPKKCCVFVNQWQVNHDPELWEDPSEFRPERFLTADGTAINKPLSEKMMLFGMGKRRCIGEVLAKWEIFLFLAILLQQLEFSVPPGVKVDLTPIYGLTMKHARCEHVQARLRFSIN
Sequence of Ubiquitin carboxyl-terminal hydrolase 1 (Homo sapiens) (O94782 whole entry, looked up): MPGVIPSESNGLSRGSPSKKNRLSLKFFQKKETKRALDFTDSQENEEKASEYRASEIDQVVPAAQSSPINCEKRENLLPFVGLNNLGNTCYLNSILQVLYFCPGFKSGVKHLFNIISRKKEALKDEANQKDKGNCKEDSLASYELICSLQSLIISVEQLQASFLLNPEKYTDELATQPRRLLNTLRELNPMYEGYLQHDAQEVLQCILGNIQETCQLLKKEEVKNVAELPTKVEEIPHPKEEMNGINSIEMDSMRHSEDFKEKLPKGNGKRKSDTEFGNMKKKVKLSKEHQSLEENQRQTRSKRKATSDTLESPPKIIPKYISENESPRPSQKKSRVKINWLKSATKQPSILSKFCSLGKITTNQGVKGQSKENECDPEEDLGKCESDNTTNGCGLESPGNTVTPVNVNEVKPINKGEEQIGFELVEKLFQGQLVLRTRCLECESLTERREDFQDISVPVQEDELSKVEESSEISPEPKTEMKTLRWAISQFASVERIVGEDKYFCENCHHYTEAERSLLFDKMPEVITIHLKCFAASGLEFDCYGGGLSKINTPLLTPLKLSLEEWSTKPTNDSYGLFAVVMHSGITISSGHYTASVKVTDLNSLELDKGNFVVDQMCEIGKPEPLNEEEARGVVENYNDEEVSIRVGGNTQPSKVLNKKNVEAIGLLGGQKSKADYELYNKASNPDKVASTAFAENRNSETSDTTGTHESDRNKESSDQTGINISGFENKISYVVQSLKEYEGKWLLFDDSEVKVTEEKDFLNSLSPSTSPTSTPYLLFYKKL

| Structure (SMILES) | Potency [1] | activity change, negative = inhibition [2] [%] | Potency [3] | activity change, negative = inhibition [4] [%] | activity, negative = inhibition [5] [%] | Potency [6] [µM] | Potency [7] [µM] | Potency [8] | Potency [9] | Potency [10] | Potency [11] | Potency [12] | Potency [13] | outcome [14] | Potency [15] | Potency [16] |
| --- | --- | --- | --- | --- | --- | --- | --- | --- | --- | --- | --- | --- | --- | --- | --- | --- |
| Cc1ccccc1-c1nc(NC2CC2)c2ccccc2n1 | 1.17 µM (active) | 17.6 | 0.501 µM (active) | -19.1 | -0.286 | > 46 | > 46 | inactive | 3.98 µM (active) | inactive | 11.2 µM (active) | 10 µM (active) | inactive | inactive |  |  |
| CN(C)c1ncc2nc(-c3cccs3)c(=O)n(CCc3ccccc3)c2n1 |  | 14.4 | 5.01 µM (active) | 9.39 |  | > 9.22 | > 46 |  |  |  | inactive | inactive | inactive | inactive | inactive |  |
| Cc1nc2cncnc2n(Cc2ccccc2Cl)c1=O | > 11.4 µM | -18 |  | -1.6 | -18.9 | > 9.22 | > 46 | inactive |  |  | inactive | inactive | inactive | inactive |  |  |
| Cc1cnc(CNc2cc(-c3cccnc3)ncn2)cn1 |  | -14.2 | 15.8 µM (active) | -1.2 | -0.57 | > 46 | > 46 | inactive |  | inactive | 31.6 µM (active) | inactive | inactive | inactive | inactive |  |
| COCCn1c(=O)c(-c2ccccc2)nc2cncnc21 | > 11.4 µM | -9.61 | 0.794 µM (active) | -5.89 | -10.2 | > 9.22 | > 46 | inactive |  |  | inactive | inactive | inactive | inactive |  |  |
| COc1ncc2ncc(=O)n(CCc3ccccc3)c2n1 | > 11.4 µM | -10.9 |  | 4.91 | -13.6 | > 9.22 | > 46 | inactive |  |  | 14.1 µM (active) | 10 µM (active) | inactive | inactive | inactive |  |
| N#CCCn1c(=O)c(-c2ccc(F)cc2)nc2cnc(N3CCNCC3)nc21 | > 11.4 µM |  |  |  |  | > 9.22 | > 46 | inactive |  | inactive | inactive | inactive | inactive | inactive | inactive | 3.16 µM (active) |
